# Test results reported in PubChem BioAssay (NCI).
# Values joined by “and” are separate entries in the source; they are usually repeats but may differ in a detail not shown here. Equal entries are not always repeated. Compounds without any hit were thinned out: in the full panel of roughly 83,000, 20% have a hit.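 Results are percent growth after 48 hours of single-concentration exposure. 100 means growth as in untreated cells, lower positive values show inhibition; negative values down to -100 show cell death.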 Unmarked numbers belong to inactive results. Active and inactive are the calls of the source. The calls were made as follows: active = growth percent below 10; inactive = the rest.
# Tested on: HL-60(TB) leukemia
# Assay: NCI-60 one-dose screen, 48 h (100 = growth as untreated, 0 = no growth, -100 = all killed)
# Details: 10 µM unless noted
row,SMILES,growth
1,CCOC(=O)c1cc(CC)sc1NC(=O)CC(C)=O,51.4%
2,CN(C)c1ccc(/C=C\C(=O)c2ccccc2)cc1,76.6% and 81.7% and 75.5%
3,CNNc1ncnc2c1cnn2-c1ccc(S(N)(=O)=O)cc1,83.5%
4,CC1=C(CCC(C)N(C)Cc2ccc(OCCCN3CCCC3)cc2)C(C)(C)CCC1 (stereo not given),24.6%
5,CCCC(=O)Oc1ccc(/C(=C(\C)c2ccccc2)c2ccc(OCCN(CC)CC)cc2)cc1,39.2%
6,COc1ccc(OC)c(-c2nc(SCC(=O)c3ccc(C#N)cc3)[nH]c(=O)c2C#N)c1,106%
7,O=C(COc1ccc(-c2nc3ccccc3[nH]2)cc1)N=Nc1c(O)[nH]c2ccc(Cl)cc12,39.9%
8,Clc1ccc(N/N=C/c2ccccn2)nc1,-15.4% (active)
9,O=C(Cn1c(=O)ccn(CCCCCCCCOc2ccc(Br)cc2)c1=O)Nc1ccc(Oc2ccc(Cl)cc2)cc1,48.7%
10,COc1ccc(/C=N\Nc2ccc([N+](=O)[O-])cn2)cc1OC,100%
11,Cn1c(N)c(N=O)c(=O)n(C)c1=O,105% and 89.8%
12,O=C1CC(c2cccc(-c3cccnc3)c2)=Nc2ccc(Br)cc2N1,41.6%
13,Cc1nnc(-n2c(O)cc(=O)n(-c3ccccc3)c2=S)nc1/C=C/c1ccc(N(C)C)cc1,7.92% (active)
14,COC(=S)SCN(CSC(=S)OC)c1ccc(Cl)cc1,90.4%
15,CCc1nc2c(=O)[nH]cnc2o1,106%
16,O=C(Nc1ccc(I)cc1F)c1cc(Cl)ccc1O,-44.3% (active)
17,Cc1cc(Cl)nc(N(CCCNc2ccnc3cc(Cl)ccc23)Cc2cccs2)n1,-41.4% (active)
18,C=C1CC[C@@H]2[C@](C)(COC(C)=O)[C@H](OC(C)=O)CC[C@@]2(C)[C@@H]1CC(Sc1ccccc1)C1=CCOC1=O (stereo not given in full),-46.5% (active)
19,COc1ccc(OC)c(NCC(=O)n2nc(/C=C\c3ccc(O)c(OC)c3)cc2/C=C\c2ccc(O)c(OC)c2)c1,-8.64% (active)
20,C1CN(SSN2CCOCC2)CCO1,35.6% [100 µM]

row,SMILES,growth
1,COc1cc(OC)cc(-c2ccc(-c3ccc(C(=N)N)cn3)o2)c1,-65.7% (active)
2,N#CC1=C(N)Oc2cc(N)ccc2C1c1cccnc1 (stereo not given),96.6%
3,Cc1n(Cc2ccc3ccccc3n2)cc[n+]1Cc1ccc2ccccc2c1,-32.9% (active)
4,CCOCC(O)(c1ccc(Cl)cc1)c1ccc(Cl)cc1,106%
5,CSc1nnc(-c2cc3c([nH]c4ccccc43)c(-c3cccc(O)c3)n2)n1-c1ccccc1,7.59% (active)
6,COc1ccc(-c2cn(-c3cc(OC)c(OC)c(OC)c3)c(=O)n2C(C)=O)cc1,32.2%
7,CCn1c(SCC(=O)c2ccc(Br)cc2)nnc1-c1ccncc1,103%
8,Clc1cccc(-c2cc(-c3ccc4c(c3)OCCO4)[nH]n2)c1,15.2% [25 µM]
9,Cn1cnc([N+](=O)[O-])c1Sc1nc(N)nc2nc[nH]c12,59.9%
10,CN(C)CCCC1(c2ccc(F)cc2)OCc2cc(-c3cccc4[nH]ccc34)ccc21 (stereo not given),31.6%
11,N[C@H]1CN(C(=O)c2cc3cc(Br)c(F)c(F)c3[nH]2)C[C@@H]1O,98.5%
12,COc1ccc(C)cc1NC(=O)SC(C)C,94.7% [100 µM]
13,CCOC(=O)[C@]1(Br)CC[C@@]1(Br)C(=O)OCC,47.7%
14,CCOC(=O)c1cn2ncnc(Oc3ccc(NC(=O)NCCN4CCOCC4)c(Cl)c3)c2c1C,101%
15,CC(=O)N(C)c1ccc(Nc2cc(C)[nH]c3ccc4ncnc4c23)cc1,21.3%
16,C[C@H](C(=O)N[C@@H](Cc1ccc(-c2ccccc2)cc1)C(=O)NC1CC(C)(C)N(C)C(C)(C)C1)c1ccc(-c2ccccc2)c(F)c1,-61.2% (active)
17,CCN1CCN(Cc2ccc(NC(=O)c3cccc(C#Cc4cccc5[nH]nc(N)c45)c3)cc2C(F)(F)F)CC1,-54.1% (active)
18,COCCNC(=O)c1ccc(-c2nc3ccc4[nH]ncc4c3c3c2CCCC3)cc1,11.4%
19,CC(C)(C)n1cc(-c2ccnc(NCCNS(=O)(=O)c3cccc(F)c3)c2)c(-c2ccccc2)n1,73.5%
20,O=C(O)/C=C/C=C/c1ccccc1,106% and 112%
